Results on 20 molecules are retold here after PubChem BioAssay AID504550 (Sanford-Burnham Center for Chemical Genomics, 2011).

Each structure is given as a SMILES string. The list shows a part of the results. Values without a mark were called inactive. Calls of active or inactive are those of the source.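 How the source made its calls: active means mean activation at 20 µM of at least 40%; inactive means the rest.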

The assay deals with Neurotensin receptor type 1 (Homo sapiens) (UniProt P30989). The assay can be described thus: beta-arrestin-GFP spots via human NTR1 – imaging, U2OS cells, single concentration, confirmation (AID 504550).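 Further: 0% = DMSO without peptide and 100% = 100 nM NTR1 peptide.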 The settings on record: NTR1-U2OS beta-arrestin-GFP translocation imaging; at 20 µM; hits give high values.
Neurotensin receptor type 1 (Homo sapiens), sequence (P30989 whole entry, looked up): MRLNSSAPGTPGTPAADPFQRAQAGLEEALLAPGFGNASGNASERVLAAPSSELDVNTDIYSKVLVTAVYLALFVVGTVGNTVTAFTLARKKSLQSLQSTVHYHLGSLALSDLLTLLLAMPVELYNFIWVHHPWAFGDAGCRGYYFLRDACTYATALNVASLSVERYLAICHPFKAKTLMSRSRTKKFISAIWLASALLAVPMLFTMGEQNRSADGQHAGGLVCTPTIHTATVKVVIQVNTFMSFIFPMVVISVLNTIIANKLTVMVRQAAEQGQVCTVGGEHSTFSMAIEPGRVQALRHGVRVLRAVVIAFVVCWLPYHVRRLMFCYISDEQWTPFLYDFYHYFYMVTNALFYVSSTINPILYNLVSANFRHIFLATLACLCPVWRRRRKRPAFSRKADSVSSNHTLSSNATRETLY
Take `CCCCNc1c(-c2cccc(Sc3ccc(OC)cc3)c2)nc2ccccn12`: the activation was 68.2% (active).

In the case of `O=C(/C(=C/c1cccc(Cl)c1)c1nc2ccccc2[nH]1)c1ccccc1`, the activation was 62.5% (active).

Take `Cc1ccc(NC(=O)COc2coc(CN3CCc4ccccc4C3)cc2=O)cc1Cl`: the activation is -2.38%. Consider `COc1ccc(C(C[N+](=O)[O-])n2nc(C)cc2C)cc1` (stereo not given), for which the activation is 52.4% (active). The value for `Nc1nc(Nc2ccccc2F)nc(NC2CCCCC2)c1[N+](=O)[O-]` was 13.2%; that for `CC(C)c1ccccc1OCC(O)CN(CC(O)COc1cccc2ccccc12)C(C)C` (stereo not given) was 15.3%.

With `CC(C)Oc1c(Br)cc(Br)cc1/C=N/NC(N)=S`, the activation is 26.4%. To `OC(CN=c1sc2ccccc2n1CC(O)COc1ccccc1)COc1ccccc1` (stereo not given) belongs 18.2%; to `O=C(/C=C/c1ccc(Cl)c([N+](=O)[O-])c1)c1cccnc1`, 49.5% (active); to `Cc1cccc(-c2nc(Nc3ccc(O)cc3)c3ccccc3n2)c1`, 31.3%. In the case of `O=C(N/N=C/c1c(Cl)[nH]c2ccccc12)c1sc2ccccc2c1Cl`, the activation was 21.7%. Consider `CN1/C(=C\C(=O)c2oc3ccccc3c2N)C(C)(C)c2ccccc21`, for which the activation is 15%. To `O=c1oc2ccccc2cc1-c1csc(Nc2ccc(O)cc2)n1` belongs 10.5%; to `CCCCCCCCCCOC(=O)Cn1c(COc2cccc(OC)c2)[n+](C)c2ccccc21`, 71.8% (active).

Turning to `CCOC(=O)CSC1=C(C#N)C(c2ccco2)C(C(=O)OCc2ccccc2)=C(C)N1` (stereo not given), the activation is 7.17%. In the case of `O=C(N/N=C/c1ccc(OC(=O)c2ccccc2Cl)cc1)c1ccc(O)cc1`, the activation is 50.1% (active). The value for `Cc1cccc(-n2c(SCC(N)=O)nc3c(c2=O)C2(CCCCC2)Cc2ccccc2-3)c1` was 22.7%. The value for `CC(C)Cn1c(N)c(C(=O)NCc2cccs2)c2nc3ccccc3nc21` was 21%; that for `COc1cccc(/C=N/Nc2cc(C)nc(-c3ccccc3O)n2)c1O` was 36.7%. The value for `CC(C)(C)OC(=O)N1CCC(NC(=O)c2[nH]cnc2C(=O)N[C@@H](Cc2ccccc2)C(=O)OCc2ccccc2)CC1` was 51.5% (active).
